# Test results: PubChem BioAssay AID720648 (The Scripps Research Institute Molecular Screening Center, 2013)
# Screen size: about 370,000 compounds; about 3,100 (0.84%) were called active.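 Rule for the calls: active = inhibition above the mean of compounds lying between control limits plus 3 SD, set per campaign (cut at about 8.5% in these data); inactive = the rest.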 Shown is part of a subset that was picked to be rich in actives.
# Target: Disintegrin and metalloproteinase domain-containing protein 17 (Homo sapiens) (UniProt P78536)
# Test: ADAM17 inhibitors, primary screen, biochemical, QFRET (AID 720648);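 note: 0% = DMSO-only wells as the low control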
# Details: recombinant ADAM17, EDANS/DABCYL FRET peptide cleavage; at 6.95 µM; stronger effect = higher value
# Disintegrin and metalloproteinase domain-containing protein 17 (Homo sapiens), sequence (P78536 215-824 limits assumed): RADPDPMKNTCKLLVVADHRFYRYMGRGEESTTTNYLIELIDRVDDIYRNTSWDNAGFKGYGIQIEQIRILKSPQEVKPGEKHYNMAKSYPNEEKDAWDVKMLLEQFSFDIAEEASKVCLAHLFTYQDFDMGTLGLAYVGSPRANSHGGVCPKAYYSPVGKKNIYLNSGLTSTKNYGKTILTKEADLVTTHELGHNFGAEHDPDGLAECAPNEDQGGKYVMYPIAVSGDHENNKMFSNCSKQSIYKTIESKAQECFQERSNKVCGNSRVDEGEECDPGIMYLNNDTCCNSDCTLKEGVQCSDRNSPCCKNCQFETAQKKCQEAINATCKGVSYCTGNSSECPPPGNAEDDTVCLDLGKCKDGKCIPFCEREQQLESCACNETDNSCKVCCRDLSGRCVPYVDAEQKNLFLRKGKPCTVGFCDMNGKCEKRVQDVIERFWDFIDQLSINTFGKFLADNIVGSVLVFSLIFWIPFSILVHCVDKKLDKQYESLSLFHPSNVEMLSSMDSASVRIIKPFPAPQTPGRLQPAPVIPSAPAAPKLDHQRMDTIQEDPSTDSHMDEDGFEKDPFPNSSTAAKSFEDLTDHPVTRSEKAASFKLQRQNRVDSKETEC
row,Compound,inhibition
1,COC(=O)[C@@]12CCCCC=C1N(CCc1ccc(Cl)cc1)C(=O)[C@H]2CC(=O)NCc1ccc(OC)c(OC)c1,-0.2% (inactive)
2,CCN1C(=O)[C@H]2[C@@H](c3ccc(C)cc3)N3C(=O)N(c4cccc(Br)c4)C(=O)[C@@]3(CC)[C@H]2C1=O,1.14% (inactive)
3,CN(C)CC(=O)N[C@@H]1C[C@@H]2O[C@H](CO)CC[C@@H]2O[C@@H]1CCc1ccc(C#Cc2ccccc2)cc1,3.01% (inactive)
4,CCC(C)[C@@H](C(=O)OC)N(CCc1cn(Cc2ccccc2)nn1)S(=O)(=O)c1ccccc1Br (some centres not stated),6.37% (inactive)
5,COc1ccc(C(=O)C2CCCN(C(=O)c3ccc(OC)o3)C2)c(C)c1 (configuration not stated),-0.93% (inactive)
6,CCOC(=O)c1csc(NC(=O)Nc2cccc(OC)c2)n1,-0.26% (inactive)
7,Cc1ccc(C)c(-n2c(SCC(=O)O)nc3sc4c(c3c2=O)CCCC4)c1,0.43% (inactive)
8,CCCCNC(=O)C[C@H]1C[C@@]2(C(=O)OC)C(=C[C@H](COCc3ccccc3)O[C@@H]2C)N(Cc2ccc(Cl)cc2Cl)C1=O,1.2% (inactive)
9,COc1ccc(C2C(C#N)=C(N)Oc3n[nH]c(C)c32)cc1CN1CCN(c2ccc(F)cc2)CC1 (configuration not stated),0.41% (inactive)
10,CCOc1ccc(-n2c(SCC(=O)Nc3cc(C)c(NC(=O)c4ccccc4)cc3OC)nnc2-c2cccs2)cc1,10.6% (active)
11,COC(=O)[C@]12C[C@H](CC(=O)N3CCN(C(=O)C4CC4)CC3)C(=O)N(CCC3=CCCCC3)C1=C[C@H](C(C)C)O[C@@H]2C1CC1,-8.05% (inactive)
12,Cc1nnc(SCC(=O)NC2CCCC2)s1,-4.16% (inactive)
13,CC1(C)C=Cc2c(ccc3c2OC[C@@H](c2ccc(O)cc2O)C3)O1,19.4% (active)
14,O=C1NC(=O)C(c2ccc(Cl)cc2)N1 (configuration not stated),35.4% (active)
15,Cc1ccc(Cn2cc(CN3[C@@H](CC(C)C)COc4ccc(Cl)cc4S3(=O)=O)nn2)cc1,-0.49% (inactive)
16,CC(=O)Nc1nc2ncccn2c1-c1ccc(C(F)(F)F)cc1,-266% (inactive)
17,CN1C(=O)c2cc(NS(C)(=O)=O)ccc2OC[C@@H]2O[C@@H](CC(=O)NCc3ccc(-c4ccccc4)cc3)CC[C@H]21,-3.9% (inactive)
18,CCOc1ccc(Nc2nc(Cc3nnc(SCC(=O)NC4CCCC4)n3C)cs2)cc1,-1.2% (inactive)
19,O=C(CN1CCCc2ccccc21)NCc1ccc(F)cc1,1.67% (inactive)
20,CN(C(=O)c1cccc(NC(=O)Cc2ccc([N+](=O)[O-])cc2)c1)C1CCC1,3.46% (inactive)
21,COc1ccc(C(CCN(Cc2ccc(OC)c(OC)c2)C(=O)CCl)c2ccccc2)cc1 (configuration not stated),12.5% (active)
22,O=C1CCC(C(=O)OCC(=O)Nc2ccc(OC(F)F)cc2)=NN1,5.95% (inactive)

row,Compound,inhibition
1,CC(=O)Nc1ccc(S(=O)(=O)N2CCN(CCCOc3cc(C)ccc3C)CC2)cc1,9.18% (active)
2,COC(=O)C1CN(CC(C)C)CCS(=O)(=O)N1Cc1ccc(F)cc1 (configuration not stated),-5.05% (inactive)
3,COc1ccc(S[C@]2(C(=O)N(C)C)CC(=O)N(c3ccc(OC)cc3)[C@@H]2c2ccc(OC)cc2)cc1,3.23% (inactive)
4,O=C(NCc1ccco1)C1CCCN(S(=O)(=O)c2ccc(Cl)s2)C1 (configuration not stated),-1.38% (inactive)
5,C=CC[C@H](CC(=O)N(CCO)Cc1ccccc1)C(=O)N[C@@H](COC(=O)[C@@H](CC=C)Cc1ccc(F)cc1)Cc1ccccc1,13.2% (active)
6,CCOC(=O)[C@@H]1[C@H]2COc3cc(OC)ccc3[C@@H]2N2C(=O)N(c3cccc(C)c3)C(=O)[C@@]12C,-2.53% (inactive)
7,C[C@@H](NC(=O)c1ccccc1OCC(=O)Nc1ccc(I)cc1)C(=O)N(C)Cc1ccccc1,2.09% (inactive)
8,COC(=O)[C@]12C[C@H](CC(=O)NCC34CC5CC(CC(C5)C3)C4)C(=O)N(Cc3ccc(Cl)cc3Cl)C1=C[C@H](COCc1ccccc1)O[C@@H]2C,-3.09% (inactive)
9,CN(C)S(=O)(=O)c1cccc(NC(=O)COC(=O)C2(c3ccccc3F)CCCC2)c1,14.4% (active)
10,CC(C)Oc1cc(F)ccc1-c1cc(C(=O)Nc2ccc(F)cc2)[nH]n1,2.41% (inactive)
11,COc1ccc(CCNC(=O)C(=O)NCc2ccccc2C)cc1OC,-2.04% (inactive)
12,CCCC[C@H](C(=O)N(CC)c1ccccc1)[C@@H](O)c1ccc2ccccc2c1,4.5% (inactive)
13,CCC(Oc1ccccc1C)C(=O)Nc1ccc(S(=O)(=O)Nc2cc(C)on2)cc1 (configuration not stated),-4.21% (inactive)
14,C=CCOc1ccccc1/C=N/NC(=O)Cc1ccccc1,11.4% (active)
15,COc1ccc(CSc2nnc(-c3cccc(C)c3)n2C)cc1,-0.21% (inactive)
16,C=CC[C@@H](CC(=O)N[C@H](CO)Cc1ccccc1)C(=O)N[C@@H](COC(=O)[C@@H](CC=C)Cc1ccc(F)cc1)Cc1c[nH]c2ccccc12,-0.68% (inactive)
17,CCN(CC)C(=O)CC[C@@H]1CC[C@]2(CCCN(S(=O)(=O)C3CCCCC3)C2)O1,-0.83% (inactive)
18,O=C(CSc1nnc(-c2ccccn2)n1-c1ccc(Cl)cc1)Nc1ccccc1-c1ccccc1,5.21% (inactive)
19,COc1ccc(OC)c(-c2c(=O)n(OCc3ccccc3Br)c3ccccc3[n+]2[O-])c1,0.86% (inactive)
20,CC[C@@]12C(=O)N(c3ccccc3)C(=O)N1[C@H](c1ccc(Br)cc1)[C@@H]1C(=O)N(C(C)(C)C)C(=O)[C@@H]12,8.73% (active)
21,COc1ccc(NS(=O)(=O)c2ccc(C)c(C(=O)NCC(c3cccs3)N3CCOCC3)c2)cc1 (configuration not stated),-1.97% (inactive)
22,CCCN(CC(=O)NC(=O)NC1CCCCC1)CC(=O)Nc1cc(Cl)ccc1Cl,9.13% (active)

row,Compound,inhibition
1,Cn1c(Nc2ccccc2)cc(=O)n(C)c1=O,-0.84% (inactive)
2,COc1ccc(CN(CCN2CCOCC2)C(=O)c2ccc(C)cc2)cc1OC,2.83% (inactive)
3,O=c1c2ccccc2ccc2ccc(P(=O)(O)O)cc12,-16.1% (inactive)
4,Cc1ccc(C(=O)NC23CC4CC(CC(C4)C2)C3)c(Cl)c1,-1.94% (inactive)
5,COC(=O)c1c(C)oc(C)c1S(=O)(=O)NCc1ccc(Cl)cc1,-1.53% (inactive)
6,CCOC(=O)[C@]12CCCC=C1N(Cc1ccc(OC)cc1)C(=O)[C@@H]2CC(=O)NCc1cccs1,-2.4% (inactive)
7,C=CCC[C@@H](Cc1ccc(F)cc1)C(=O)OC[C@@H](C)NC(=O)[C@H](CC=C)CC(=O)N(CCO)Cc1ccccc1,0.31% (inactive)
8,CC1(C(=O)NCc2ccc3c(c2)OCO3)CCN1C(=O)Cc1cccc2ccccc12 (configuration not stated),-3.18% (inactive)
9,CC1CCN(c2ccc(C(=O)O)cc2NS(=O)(=O)c2ccc(Br)s2)CC1,-2.39% (inactive)
10,COc1ccc(-n2c(COc3ccccc3)nnc2SCC(=O)Nc2ccc3c(c2)OCO3)cc1,4.09% (inactive)
11,C#CCN(C[C@H]1[C@H](OC(=O)NC2CCCC2)[C@H](OC(=O)NC2CCCC2)C[C@H]2C(=O)N(c3ccccc3)C(=O)[C@@H]12)S(=O)(=O)c1ccc(C)cc1,9.64% (active)
12,COc1cc(/C=C/C(=O)n2cnc3ccccc32)cc(OC)c1OC,-11.9% (inactive)
13,O=C(NC1CCCC1)C1CSCCS(=O)(=O)N1Cc1ccccc1 (configuration not stated),-0.05% (inactive)
14,Nn1c(SCC(=O)N2c3ccccc3Sc3ccccc32)nnc1-c1n[nH]c2c1CCC2,5.84% (inactive)
15,CN[C@H]1C[C@H]2c3cc(N4CCOCC4)ccc3CCN2C[C@H]1[C@H](C)O,-6.65% (inactive)
16,CCOc1ccc(S(=O)(=O)NCCSc2ccccc2)cc1,6.1% (inactive)
17,NNC(=O)C1CCCn2c1nc1sc3c(c1c2=O)CCCC3 (configuration not stated),11.2% (active)
18,CC(C)CNS(=O)(=O)CC1NCCc2ccccc21 (configuration not stated),-3.23% (inactive)
19,COC(=O)c1c(C)[nH]c(C(=O)NCCc2ccc(S(N)(=O)=O)cc2)c1C,-14.5% (inactive)
20,COc1cccc(C2CC(c3ccccc3)=NN2S(=O)(=O)c2ccccc2)c1OC (configuration not stated),14% (active)
21,Cc1ccc(-n2c(SCC(=O)Nc3cccc4ccccc34)nnc2-c2ccccn2)cc1,0.17% (inactive)
22,Cc1c(C(C)c2ccccc2O)[nH]c2ccccc12 (configuration not stated),4.61% (inactive)

row,Compound,inhibition
1,Cn1c(=O)c2sccc2n(Cc2ccc(Br)cc2)c1=O,0.1% (inactive)
2,C=CCC[C@H](Cc1ccc(F)cc1)C(=O)OC[C@@H](Cc1c[nH]c2ccccc12)NC(=O)[C@H](CC=C)CC(=O)N[C@H](CO)Cc1ccccc1,3.73% (inactive)
3,C[C@H](CO)N1C[C@H](C)[C@@H](CN(C)C(=O)C2CCCCC2)OCc2cnnn2CCCC1=O,3% (inactive)
4,Cc1ccc(OCCOc2cccc(/C=N/NC(N)=O)c2)cc1,-1.45% (inactive)
5,Cc1cc(NC(=O)CN2C(=O)NC(CC(C)C)C2=O)no1 (configuration not stated),10.8% (active)
6,C[C@@H]1CN([C@@H](C)CO)C(=O)c2cccc(NC(=O)Nc3cccc4ccccc34)c2O[C@H]1CN(C)S(=O)(=O)c1ccccc1F,-10.5% (inactive)
7,CCCCNC(=O)C[C@H]1C(=O)N(Cc2ccc(OC)cc2)C2=CCCC[C@@]21C(=O)OCC,-4.97% (inactive)
8,CCOC(=O)N1CCN(C(=O)C[C@H]2C[C@@]3(C(=O)OC)C(=C[C@H](C(C)(C)C)O[C@@H]3C)N(Cc3ccc(Cl)cc3Cl)C2=O)CC1,2.67% (inactive)
9,CCOC(=O)[C@]12CCCCC/C=C\1N(Cc1ccc(OC)cc1)C(=O)[C@H]2CC(=O)N1CCOCC1,-0.25% (inactive)
10,Cc1ccc(Cn2cc(CN3[C@@H](C)COc4cc(Br)ccc4S3(=O)=O)nn2)cc1,-2.3% (inactive)
11,COc1cccc2c(O)cc(=O)n(C)c12,-4.7% (inactive)
12,Cc1nnc(SCC(=O)Nn2cnnc2)s1,8.83% (active)
13,Cc1ccc(C)c(NC(=S)NCC(c2cccnc2)N2CCOCC2)c1 (configuration not stated),4.64% (inactive)
14,CCCCCC(=O)N1C[C@H](O)[C@@H](n2cc(COC(=O)c3ccccc3)nn2)C[C@@H]1c1ccc(C)cc1,8.64% (active)
15,COc1ccc([C@@H]2[C@@H]3C(=O)N(C(C)(C)C)C(=O)[C@@H]3[C@]3(Cc4ccccc4)C(=O)N(c4cccc(Br)c4)C(=O)N23)cc1,13.1% (active)
16,CSc1ccc(CNC(=O)c2ccc(NC(=O)C3=CSCCO3)cc2)cc1,0.22% (inactive)
17,COc1ccc(C(=O)Nc2ccc3nc(N4CCCCC4)cc(C)c3c2)cc1OC,-7.57% (inactive)
18,O=C(Nc1cccc(Cl)c1)OC1CC2CC1[C@H]1CCCCN1[C@H]2Cc1ccccc1 (some centres not stated),-2.76% (inactive)
19,CC(C)N1CCCCC(NC(=O)c2ccc3ccccc3c2)C1=O (configuration not stated),-4.85% (inactive)
20,COc1ccc(Cl)cc1NC(=O)c1cccc(N2C(=O)C3CC=CCC3C2=O)c1 (configuration not stated),-4.89% (inactive)
21,COc1cc(/C=N/n2c(C)n[nH]c2=S)ccc1OCc1ccccc1,10.8% (active)
